# From publication PMC12864922, “TDP-43 directly inhibits mRNA accumulation in neurites through modulation of mRNA stability”
# Over roughly 9,900 sequences, “r (bound/input frequency ratio)” has its median near 0.7; the highest 2% begin near 6.5. Shown is part of a subset that was picked to be rich in the highest values.
# B1: ENSMUSG00000022095.3|Fam160b2|123:127 (ssRNA)
# RNA: GGGAGUUCUACAGUCCGACGAUCGCUUCGAUAUCCGCAUGCUAAAGGAGCUGGCUGCCAUUGCGUUUGUCAAGUUUCCCCCACACGGUCCUUACCUGAACUUCUCUCCACCUCCAGAAGGGCAAGUCUGAGCCAGGAGCAUGACGGGUGGGGGAAGAUUCCUGCCACACAACUUCUGCCCACGGGCAGUCUCCUGCCUGGCCAUGCUGCCACUCUGUCCUCCAUGCCGGGGACUUCAGCUGCAGGACACCUCACCUGUUGACCCCACGAGCUGAGGUUUCAAGGAGGUGCUGGCUCCUAAGGCCUCUUGCGGUCGCACUAGUGUGGAAUUCUCGGGUGUCAAGG
# B2: ENSMUSG00000004113.146|Cacna1b|6:10;184:188;241:245;249:253 (ssRNA)
# RNA: GGGAGUUCUACAGUCCGACGAUCGCUUCGAUAUCCGCAUGCUACACAUCAUACUAGAGAUGCGCUCAAGGGCCUGCCUUUCACCUACACUGUCACCAUAACAGGGACCAAAUCUGGAGGAUGUCCUUGCUGUUGAUUCUGGUUUUCAGUCACAACACUUUCACUGUUUGUCAUUUCUAUGUAGUUGAUCUAGAAAAAGCAGAAAUCAAAACAGGAAAGGAAAUGUUACACAAACUUUAAAAAAAAAGUCAACAUGUAGGAAGGUCUCCAUUUUGCAUUGUUUCACACACUUCAUACCAAUGUUCUCUUGCGGUCGCACUAGUGUGGAAUUCUCGGGUGUCAAGG
# B3: ENSMUSG00000031028.47|Tub (ssRNA)
# RNA: GGGAGUUCUACAGUCCGACGAUCGCUUCGAUAUCCGCAUGCUACUGAAGCAGGGGGGACAGCAAAUGGGUAUGACAGGAGAAGAAUAUUUCUGUGCCCCAAGGUCAACACACAUGCCCAGUCCUGGGUCAGUCCCCUGCUGCAGUGGUGUUAUCACACCGGAAAGCCUCUUCACCUGGAGGUACAGAGGGAGAGGAAGCACAAGCCUGGCUGCUGUGGCUCAGCCAUCCACUCAGCCUACGAGUCAGAGACAGUGGGUGUCCCGGGAAGCAGGGGUACAGUGAGUGUGUGUGUAUGUACAGGGCUCUUGCGGUCGCACUAGUGUGGAAUUCUCGGGUGUCAAGG
# B4: ENSMUSG00000043670.69|Diras1 (ssRNA)
# RNA: GGGAGUUCUACAGUCCGACGAUCGCUUCGAUAUCCGCAUGCUACCAUUCUAUCUGCACCCCACAACCACACACUGGAGGUUUGAUCCCUGUGGAUCUGAAAACAGGGACCUGGCUAAGGAACUGCUCAUCCCAGUCAGGCCCAGAGAGGUUACCUUGCCUCUCCAUCUCUGUCCCUGUGUGCCCAGCCAUGCCCACUGUCCCUGUCCCUCACAUUCUAUCACUGUGACCUCUGGGGAGUGCCCAUUGACCUCAUCUUCCUUCACUAAUAUCUUAUUUCUUUCACCUGAUCCUGUCCUUUCCCCCUCUUGCGGUCGCACUAGUGUGGAAUUCUCGGGUGUCAAGG
# B5: ENSMUSG00000004113.292|Cacna1b (ssRNA)
# RNA: GGGAGUUCUACAGUCCGACGAUCGCUUCGAUAUCCGCAUGCUACAGUGUGCACAGAUAGCUGGGAGGCCACGAGAGAAAGGUUGCACACAGACAGGCAGGCACUCCUUGGUGUGGUCUCUCUGUUUUGAAACUUCUGAUGACUUCUUGGUGGCUUGUUGUCUUCUACCCCAUGUUUCUCACAGGAUCUGUGUGUGUGUGUGUGUGUGUGUGUGUGUGUGUGUGUGUGUGUGUUAGCAUGUGUGUAUUAGCGUGUGUGAGUGUGUGAGCAUGCACGAGUCAUAGGAGAUGCAGGUGUAUGUGUGCUCUUGCGGUCGCACUAGUGUGGAAUUCUCGGGUGUCAAGG
# B6: ENSMUSG00000004113.305|Cacna1b (ssRNA)
# RNA: GGGAGUUCUACAGUCCGACGAUCGCUUCGAUAUCCGCAUGCUAUGUUUUGAAACUUCUGAUGACUUCUUGGUGGCUUGUUGUCUUCUACCCCAUGUUUCUCACAGGAUCUGUGUGUGUGUGUGUGUGUGUGUGUGUGUGUGUGUGUGUGUGUGUUAGCAUGUGUGUAUUAGCGUGUGUGAGUGUGUGAGCAUGCACGAGUCAUAGGAGAUGCAGGUGUAUGUGUGUGGUGUGCAUAUGUGUAUGUGUGUGUGUGUGUGUGUGUGUGUAGGUGUGUUCAGCAAGUGGCUAUUGUCAACCAUAGGCUCUUGCGGUCGCACUAGUGUGGAAUUCUCGGGUGUCAAGG
# B7: ENSMUSG00000004113.295|Cacna1b (ssRNA)
# RNA: GGGAGUUCUACAGUCCGACGAUCGCUUCGAUAUCCGCAUGCUAGGGAGGCCACGAGAGAAAGGUUGCACACAGACAGGCAGGCACUCCUUGGUGUGGUCUCUCUGUUUUGAAACUUCUGAUGACUUCUUGGUGGCUUGUUGUCUUCUACCCCAUGUUUCUCACAGGAUCUGUGUGUGUGUGUGUGUGUGUGUGUGUGUGUGUGUGUGUGUGUGUUAGCAUGUGUGUAUUAGCGUGUGUGAGUGUGUGAGCAUGCACGAGUCAUAGGAGAUGCAGGUGUAUGUGUGUGGUGUGCAUAUGUGUAUCUCUUGCGGUCGCACUAGUGUGGAAUUCUCGGGUGUCAAGG
# B8: ENSMUSG00000004113.303|Cacna1b (ssRNA)
# RNA: GGGAGUUCUACAGUCCGACGAUCGCUUCGAUAUCCGCAUGCUAGUGUGGUCUCUCUGUUUUGAAACUUCUGAUGACUUCUUGGUGGCUUGUUGUCUUCUACCCCAUGUUUCUCACAGGAUCUGUGUGUGUGUGUGUGUGUGUGUGUGUGUGUGUGUGUGUGUGUGUUAGCAUGUGUGUAUUAGCGUGUGUGAGUGUGUGAGCAUGCACGAGUCAUAGGAGAUGCAGGUGUAUGUGUGUGGUGUGCAUAUGUGUAUGUGUGUGUGUGUGUGUGUGUGUGUAGGUGUGUUCAGCAAGUGGCUAUUCUCUUGCGGUCGCACUAGUGUGGAAUUCUCGGGUGUCAAGG
# B9: ENSMUSG00000004113.290|Cacna1b (ssRNA)
# RNA: GGGAGUUCUACAGUCCGACGAUCGCUUCGAUAUCCGCAUGCUACAGGAAGGUGUUCAGUGUGCACAGAUAGCUGGGAGGCCACGAGAGAAAGGUUGCACACAGACAGGCAGGCACUCCUUGGUGUGGUCUCUCUGUUUUGAAACUUCUGAUGACUUCUUGGUGGCUUGUUGUCUUCUACCCCAUGUUUCUCACAGGAUCUGUGUGUGUGUGUGUGUGUGUGUGUGUGUGUGUGUGUGUGUGUGUUAGCAUGUGUGUAUUAGCGUGUGUGAGUGUGUGAGCAUGCACGAGUCAUAGGAGAUGCACUCUUGCGGUCGCACUAGUGUGGAAUUCUCGGGUGUCAAGG
# B10: ENSMUSG00000004113.293|Cacna1b (ssRNA)
# RNA: GGGAGUUCUACAGUCCGACGAUCGCUUCGAUAUCCGCAUGCUAGCACAGAUAGCUGGGAGGCCACGAGAGAAAGGUUGCACACAGACAGGCAGGCACUCCUUGGUGUGGUCUCUCUGUUUUGAAACUUCUGAUGACUUCUUGGUGGCUUGUUGUCUUCUACCCCAUGUUUCUCACAGGAUCUGUGUGUGUGUGUGUGUGUGUGUGUGUGUGUGUGUGUGUGUGUGUUAGCAUGUGUGUAUUAGCGUGUGUGAGUGUGUGAGCAUGCACGAGUCAUAGGAGAUGCAGGUGUAUGUGUGUGGUGUCUCUUGCGGUCGCACUAGUGUGGAAUUCUCGGGUGUCAAGG
# B11: ENSMUSG00000004113.302|Cacna1b (ssRNA)
# RNA: GGGAGUUCUACAGUCCGACGAUCGCUUCGAUAUCCGCAUGCUAUCCUUGGUGUGGUCUCUCUGUUUUGAAACUUCUGAUGACUUCUUGGUGGCUUGUUGUCUUCUACCCCAUGUUUCUCACAGGAUCUGUGUGUGUGUGUGUGUGUGUGUGUGUGUGUGUGUGUGUGUGUGUUAGCAUGUGUGUAUUAGCGUGUGUGAGUGUGUGAGCAUGCACGAGUCAUAGGAGAUGCAGGUGUAUGUGUGUGGUGUGCAUAUGUGUAUGUGUGUGUGUGUGUGUGUGUGUGUAGGUGUGUUCAGCAAGUGCUCUUGCGGUCGCACUAGUGUGGAAUUCUCGGGUGUCAAGG
# B12: ENSMUSG00000004113.294|Cacna1b (ssRNA)
# RNA: GGGAGUUCUACAGUCCGACGAUCGCUUCGAUAUCCGCAUGCUAAUAGCUGGGAGGCCACGAGAGAAAGGUUGCACACAGACAGGCAGGCACUCCUUGGUGUGGUCUCUCUGUUUUGAAACUUCUGAUGACUUCUUGGUGGCUUGUUGUCUUCUACCCCAUGUUUCUCACAGGAUCUGUGUGUGUGUGUGUGUGUGUGUGUGUGUGUGUGUGUGUGUGUGUUAGCAUGUGUGUAUUAGCGUGUGUGAGUGUGUGAGCAUGCACGAGUCAUAGGAGAUGCAGGUGUAUGUGUGUGGUGUGCAUAUCUCUUGCGGUCGCACUAGUGUGGAAUUCUCGGGUGUCAAGG
# B13: ENSMUSG00000004113.291|Cacna1b (ssRNA)
# RNA: GGGAGUUCUACAGUCCGACGAUCGCUUCGAUAUCCGCAUGCUAGGUGUUCAGUGUGCACAGAUAGCUGGGAGGCCACGAGAGAAAGGUUGCACACAGACAGGCAGGCACUCCUUGGUGUGGUCUCUCUGUUUUGAAACUUCUGAUGACUUCUUGGUGGCUUGUUGUCUUCUACCCCAUGUUUCUCACAGGAUCUGUGUGUGUGUGUGUGUGUGUGUGUGUGUGUGUGUGUGUGUGUGUUAGCAUGUGUGUAUUAGCGUGUGUGAGUGUGUGAGCAUGCACGAGUCAUAGGAGAUGCAGGUGUACUCUUGCGGUCGCACUAGUGUGGAAUUCUCGGGUGUCAAGG
# Target: TDP-43 (Homo sapiens, UniProt Q13148 1-414)
# Sequence (Q13148 whole entry): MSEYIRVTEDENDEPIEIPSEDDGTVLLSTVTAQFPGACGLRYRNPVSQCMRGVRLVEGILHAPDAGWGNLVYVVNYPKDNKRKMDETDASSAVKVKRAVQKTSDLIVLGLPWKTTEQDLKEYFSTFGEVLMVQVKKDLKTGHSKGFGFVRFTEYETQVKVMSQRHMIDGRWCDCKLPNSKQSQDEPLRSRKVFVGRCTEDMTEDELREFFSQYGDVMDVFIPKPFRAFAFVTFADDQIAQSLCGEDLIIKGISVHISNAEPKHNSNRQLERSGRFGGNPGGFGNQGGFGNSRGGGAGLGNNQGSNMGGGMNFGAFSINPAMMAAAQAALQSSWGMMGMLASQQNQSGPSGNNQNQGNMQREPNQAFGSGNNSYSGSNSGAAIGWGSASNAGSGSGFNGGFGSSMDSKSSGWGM
# Assay: RNA Bind-n-Seq with designed 260-mer pool; 25 mM Tris-HCl, 150 mM KCl, 3 mM MgCl2, BSA (printed 500 mg/mL), 20 units/mL SUPERase IN; pH not stated; 500 nM RNA pool, 1 h, 4 C; TDP-43 5, 50, 500 nM; high values mean tight binding
# Conditions: protein: recombinant; tags: SBP (GST cleaved off with PreScission; pGEX-GST-SBP)
# In short: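 The incubation lasted 1 h at 4 °C and used 500 nM of an in vitro-transcribed 260-nt 3′ UTR oligo pool with recombinant SBP-tagged TDP-43 at 5, 50 or 500 nM immobilized on streptavidin beads. It took place in 25 mM Tris-HCl, 150 mM KCl, 3 mM MgCl2, BSA and SUPERase IN. Bound RNA was washed, eluted with biotin, converted to cDNA, PCR-amplified and sequenced to give R, each oligo's normalized abundance in the bound sample divided by that in input. Two independent protein batches provided the duplicates.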
row,Binder,binding signal
1,B1,0.205 R (bound/input frequency ratio)
2,B2,0.13 R (bound/input frequency ratio)
3,B3,2.21 R (bound/input frequency ratio)
4,B4,2.12 R (bound/input frequency ratio)
5,B5,6.93 R (bound/input frequency ratio)
6,B6,4.07 R (bound/input frequency ratio)
7,B7,5.7 R (bound/input frequency ratio)
8,B8,5.04 R (bound/input frequency ratio)
9,B9,5.7 R (bound/input frequency ratio)
10,B10,5.22 R (bound/input frequency ratio)
11,B11,8.59 R (bound/input frequency ratio)
12,B12,6.88 R (bound/input frequency ratio)
13,B13,5.2 R (bound/input frequency ratio)
